# Measured values: PubChem BioAssay (NCATS)
# Unmarked numbers belong to inactive results. Inconclusive results are not listed. Where a call stands in place of a potency, no number is given. Calls of active or inactive are those of the source. Calls follow the shape of the dose curve; as a rule, active = well fitted curve in the direction sought with a large enough effect; inconclusive = small, poorly fitted or top-dose-only effect, or another doubt; inactive = no such curve, though single readings can be large; an effect the other way counts as inactive or inconclusive.
# Molecular target: Luciferin 4-monooxygenase (Photinus pyralis) (UniProt P08659)
# Test: Primary firefly luciferase (FLuc) qHTS assay for identification of artifact compounds. (AID 1845220); also: nearly all actives have a fitted effect of over 60% in size
# Details: purified firefly luciferase, luminescence, 5 min; series mostly up to 54.1 µM
# Outline: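 Reaction readout was CCD-imaged luminescence, taken 5 min after adding 10 nM purified firefly enzyme to compound-treated wells holding 10 uM luciferin and ATP in pH 7.6 buffer.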
Structure (SMILES),Potency,"activity change, negative = inhibition"
C[C@@H]1C[C@@H](O)[C@@]23CO[C@]2(CO)CCC[C@@H]3[C@@]12C[C@@H](c1ccoc1)OC2=O,inactive,
C[C@H]1/C=C/C=C/C=C/C=C/C=C/[C@@H](O)[C@H](C(=O)O)[C@H](O)C[C@H](O)CCC[C@H](O)C[C@H](O)C[C@H](O)[C@@H](C)C(=O)O[C@@H]1C,inactive,
C=C1C(OC(C)=O)[C@@]23CCC4[C@](C)(C(=O)O)CCC[C@@]4(C)[C@]2(O)CC[C@H]1C3 (stereo partly specified),inactive,
C=C(CCO)C(=O)OCC1OCC(OC(=O)C(=C)CCO[C@@H]2O[C@H](COC(=O)C(=C)CCO[C@@H]3O[C@H](CO)[C@@H](O)[C@H](O)[C@H]3O)[C@@H](O)[C@H](O)[C@H]2O)C(O)C1O (stereo partly specified),inactive,
CC1(C)CC[C@]2(C(=O)O[C@@H]3O[C@H](CO)[C@@H](O)[C@H](O)[C@H]3O)CC[C@]3(C)C(=CCC4[C@@]5(C)CC[C@H](O[C@H]6O[C@H](CO)[C@@H](O)[C@H](O[C@@H]7O[C@H](CO)[C@@H](O)[C@H](O)[C@H]7O)[C@H]6O)C(C)(C)C5CC[C@]43C)[C@@H]2C1 (stereo partly specified),,0.281% [at 11.6 µM]
CCCC(=O)Nc1cccc(NC(=O)c2ccccc2Br)c1,inactive,
Cc1cc(O[C@@H]2O[C@H](COC(=O)CC(=O)O)[C@@H](O)[C@H](O)[C@H]2O)c(C(C)C)cc1O,inactive,

# Tested on: not listed separately
# Test: Primary fluorescence-based thiol-reactive (MSTI) qHTS assay for identification of artifact compounds. (AID 1845221); also: nearly all actives have a fitted effect of over 65% in size; also: potency is read from the fitted curve at half-maximal effect;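 as to activity change, negative = thiol reactive: thiol-reactive compounds lower the probe fluorescence signal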
# Details: MSTI thiol-reactivity probe, 1 h; series mostly up to 53.8 µM
# Outline: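 A multi-concentration qHTS design tested compounds against 4 uM MSTI, pH 7.4 phosphate-buffered saline. Plates were protected from light for 1 h at room temperature before imaging fluorescence.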
Structure (SMILES),Potency,"activity change, negative = thiol reactive"
CC1(C)C[C@H]2C=C(C=O)[C@]3(C(=O)O)C[C@]3(C)[C@H]2C1,11.9 µM (active),
C=C1CC[C@]2(C(=O)O[C@@H]3O[C@H](CO)[C@@H](O)[C@H](O)[C@H]3O)CC[C@]3(C)C(=CCC4[C@@]5(C)C[C@H](O)[C@@H](O[C@@H]6O[C@H](C(=O)O)[C@@H](O)[C@H](O)[C@H]6O)[C@](C)(C=O)C5CC[C@]43C)C2C1 (stereo partly specified),,113% [at 11.5 µM]
O=C(CCCCC1CCCCC1)N1CCC(c2cnc[nH]2)CC1,inactive,
Nc1ccc(-n2nc(C(F)(F)F)cc2C(F)(F)F)cc1,inactive,
CC1(C)C2CC[C@@]34CC(CC[C@H]3[C@]2(C)CC[C@@H]1O[C@@H]1O[C@H](CO)[C@@H](O)[C@H](O)[C@H]1O)[C@](C)(O)C4 (stereo partly specified),inactive,
CC(=O)OC1C(O)/C(C)=C\C2C(OC(=O)c3ccccc3)C(C)CC2(OC(C)=O)C(OC(C)=O)C(C)/C=C/C(C)(C)C1OC(C)=O (stereo unspecified),inactive,
CC1=C2CC(O)(C(C)(C)O)C(O[C@@H]3O[C@H](CO)[C@@H](O)[C@H](O)[C@H]3O)CC(C)C2CC1=O (stereo partly specified),3.67 µM (active),
C=CCC/C=C/C#CCCCCCCCC[C@H]1C(=O)O[C@H](C)[C@@H]1O,inactive,
CC(=O)C1CCC(=O)N1Cc1ccccc1 (stereo unspecified),inactive,
O=C(O)CCc1cccc(O)c1O[C@@H]1O[C@H](CO)[C@@H](O)[C@H](O)[C@H]1O,14.7 µM (active),
CC(=O)/C=C/[C@H]1[C@](C)(O)[C@@H](O)[C@H](O)C2C(C)(C)CCC[C@@]21C (stereo partly specified),inactive,
C[C@@H]1O[C@@H](O[C@H]2[C@H](O[C@H]3[C@H](O[C@H]4CC[C@@]5(C)C(CC[C@]6(C)C5CC=C5[C@@H]7CC(C)(C)C[C@@H](O)[C@]7(C)CC[C@]56C)[C@@]4(C)CO)O[C@H](C(=O)O)[C@@H](O)[C@@H]3O)O[C@H](C(=O)O)[C@H](O)[C@@H]2O)[C@H](O)[C@H](O)[C@H]1O (stereo partly specified),,68.8% [at 11.5 µM]
COc1ccc(C(=O)NCc2cc(C(C)C)no2)cc1OC1CCN(C)CC1,inactive,
COc1cc(C(CO)CO[C@@H]2O[C@H](CO)[C@@H](O)[C@H](O)[C@H]2O)ccc1O (stereo partly specified),inactive,
COc1ccc(C2OCC3C(c4cc(OC)c5c(c4)OCO5)OCC23)cc1OC (stereo unspecified),inactive,
CC1(C)CCC[C@@]2(C)[C@H]1[C@H](O)C=C(CO)[C@]2(O)CO,inactive,
NC(Cc1c[nH]c2ccc(O)cc12)C(=O)O (stereo unspecified),16.8 µM (active),
C=C1C(O)CCC2(C)CC3(OC)OC(=O)C(C)=C3CC12 (stereo unspecified),inactive,
O=C1NC(=O)/C(=C/c2cccc(C(F)(F)F)c2)S1,1.06 µM (active),
CC(=O)NCC1CN(c2ccc(-c3ccc(CNCc4cn[nH]n4)cc3)c(F)c2)C(=O)O1 (stereo unspecified),inactive,

Structure (SMILES),Potency,"activity change, negative = thiol reactive"
C/C=C(\C)C(=O)OC1C2(O)CC3=C4CC(=O)OC(c5ccoc5)C4(C)CCC3C(C)(C2=O)C(C(OC(C)=O)C(=O)OC)C1(C)C (stereo unspecified),inactive,
CC(=O)/C=C/C1C(C)CC(O[C@@H]2O[C@H](CO)[C@@H](O)[C@H](O)[C@H]2O)CC1(C)C (stereo partly specified),14.7 µM (active),
CC1(C)Oc2ncnc(N)c2N=C1c1ccc(C2CCC(CC(=O)O)CC2)cc1 (stereo unspecified),inactive,
Cn1cc(Nc2cnccc2C(=O)O)c2cccnc21,inactive,
COc1cccc(C(=O)NCCNc2nc3cc(C)cc(C)c3cc2C#N)c1,inactive,
O=C(O)c1ccnc2cc(C(OCC3CCC(F)(F)CC3)c3ccccc3Cl)[nH]c12 (stereo unspecified),inactive,
OC[C@H]1O[C@@H](OCc2ccccc2)[C@H](O)[C@@H](O)[C@@H]1O,5.32 µM (active),
Cc1ccc(COC(=O)N2CC[C@@H](CNc3ncccn3)[C@@H](F)C2)cc1,inactive,
C=C1C(OC(C)=O)CCC2(C)CC3(O)OC(=O)C(C)=C3CC12 (stereo unspecified),inactive,
CC1CCC23COC(=O)C2=CC(O)CC3C1(C)CCc1ccoc1 (stereo unspecified),inactive,
C[C@H]1CC[C@@]2(OC1)O[C@H]1CC3C4CC[C@H]5C[C@@H](O[C@@H]6O[C@H](CO)[C@H](O[C@@H]7O[C@H](CO)[C@@H](O)[C@H](O[C@@H]8OC[C@@H](O)[C@H](O)[C@H]8O)[C@H]7O[C@@H]7O[C@H](CO)[C@@H](O)[C@H](O)[C@H]7O)[C@H](O)[C@H]6O)[C@H](O)C[C@]5(C)C4=CC(=O)[C@]3(C)[C@H]1[C@@H]2C (stereo partly specified),,203% [at 11.5 µM]
O=C(OCC(O)CO[C@@H]1O[C@H](C(=O)O)[C@@H](O)[C@H](O)[C@H]1O)c1ccccc1 (stereo partly specified),6.56 µM (active),
C[C@@H]1C[C@@H](O)[C@@]23CO[C@]2(CO)CCC[C@@H]3[C@@]12C[C@@H](c1ccoc1)OC2=O,inactive,
C[C@H]1/C=C/C=C/C=C/C=C/C=C/[C@@H](O)[C@H](C(=O)O)[C@H](O)C[C@H](O)CCC[C@H](O)C[C@H](O)C[C@H](O)[C@@H](C)C(=O)O[C@@H]1C,inactive,
C=C1C(OC(C)=O)[C@@]23CCC4[C@](C)(C(=O)O)CCC[C@@]4(C)[C@]2(O)CC[C@H]1C3 (stereo partly specified),inactive,
C=C(CCO)C(=O)OCC1OCC(OC(=O)C(=C)CCO[C@@H]2O[C@H](COC(=O)C(=C)CCO[C@@H]3O[C@H](CO)[C@@H](O)[C@H](O)[C@H]3O)[C@@H](O)[C@H](O)[C@H]2O)C(O)C1O (stereo partly specified),inactive,
CC1(C)CC[C@]2(C(=O)O[C@@H]3O[C@H](CO)[C@@H](O)[C@H](O)[C@H]3O)CC[C@]3(C)C(=CCC4[C@@]5(C)CC[C@H](O[C@H]6O[C@H](CO)[C@@H](O)[C@H](O[C@@H]7O[C@H](CO)[C@@H](O)[C@H](O)[C@H]7O)[C@H]6O)C(C)(C)C5CC[C@]43C)[C@@H]2C1 (stereo partly specified),,168% [at 11.5 µM]
CCCC(=O)Nc1cccc(NC(=O)c2ccccc2Br)c1,inactive,
Cc1cc(O[C@@H]2O[C@H](COC(=O)CC(=O)O)[C@@H](O)[C@H](O)[C@H]2O)c(C(C)C)cc1O,5.19 µM (active),
